Assay [1] is described as follows: qHTS assay to identify small molecule agonists of the androgen receptor (AR) signaling pathway in the presence of an antagonist - cell viability counter screen (AID 1259379). Further: nearly all actives have a fitted effect of over 25% in size. Further: potency means the concentration at half of the fitted maximal effect. Put shortly: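 Nilutamide-containing (3.0uM final) MDA-kb2 cultures, 3,000 cells/well, were treated with compounds across 15 concentrations. After 16 hr at 37C with no CO2, cell viability was determined by CellTiter-Fluor fluorescence in the luciferase assay wells.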
On the technique in general: Quantitative high-throughput screening tests each substance at several concentrations.

Assay [2] is described as follows: qHTS assay to identify small molecule agonists of the estrogen receptor beta (ER-beta) signaling pathway - cell viability counter screen (AID 1259380). Further: nearly all actives have a fitted effect of over 30% in size. Further: potency means the concentration at half of the fitted maximal effect. Put shortly:
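Steps: plate ER-beta-UAS-bla HEK293T cells, rest 6 hr; add compounds in DMSO; incubate 16 hr at 37C, 5% CO2; add FRET substrate 2 hr; add CellTiter-Glo, wait 30 min at room temperature; read luminescence.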

The nature of assay [3]: qHTS assay to identify small molecule antagonists of the estrogen receptor beta (ER-beta) signaling pathway - cell viability counter screen (AID 1259382). Further: nearly all actives have a fitted effect of over 55% in size. Further: potency means the concentration at half of the fitted maximal effect. Put shortly: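 Viability is scored by CellTiter-Glo luminescence (30 min, room temperature) in ER-beta-UAS-bla HEK293T wells already read for reporter fluorescence. Compound exposure lasts 16 hr at 37C alongside 1nM 17-beta-estradiol in charcoal-stripped serum medium.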

In assay [4] the target is Estrogen receptor (Homo sapiens) (UniProt P03372). Put plainly: qHTS assay to identify small molecule agonists of the estrogen receptor alpha (ER-alpha) signaling pathway in the presence of an antagonist (AID 1259383; calls by dose curve; further: top concentration of the series differs between compounds; nearly all actives have a fitted effect of over 15% in size). In outline:
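Readout was ERE-driven luciferase luminescence in VM7Luc4E2 cells, which express full-length ER-alpha endogenously. Compounds were tested at 15 concentrations for 22hr alongside 10.0nM ICI-182,780 (final concentration).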

A short description of assay [5]: qHTS assay to identify small molecule agonists or antagonists of the thyroid stimulating hormone receptor (TSHR) signaling pathway - wild type cell line counter screen (AID 1259384; calls by dose curve; further: potency means the concentration at half of the fitted maximal effect). In outline: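 Counter screen in untransfected Hek293: compounds (15-point titration, triplicate) plus phosphodiesterase inhibitor Ro20-1724 added after 18 h plating; 30 min RT. Intracellular cAMP via competitive d2/cryptate immunoassay, 1 h incubation.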

In assay [6] the target is Thyrotropin receptor (Homo sapiens) (UniProt P16473). In words: qHTS assay to identify small molecule antagonists of the thyroid stimulating hormone receptor (TSHR) signaling pathway (AID 1259385; calls by dose curve; further: nearly all actives have a fitted effect of over 20% in size; further: potency means the concentration at half of the fitted maximal effect). Put shortly: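 Antagonist mode: compound-treated TSHR-expressing HEK293 cells were stimulated with 1.5 ng/mL TSH (final) in presence of Ro20-1724 for 30 min at RT. HTRF cAMP detection after 1 h; each compound tested at 15 concentrations, triplicate.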

The nature of assay [7]: qHTS assay to identify small molecule agonists of the estrogen receptor alpha (ER-alpha) signaling pathway in the presence of an antagonist - cell viability counter screen (AID 1259386).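 Further: cells exposed to compounds for 22 h at 37 °C before the viability read; nearly all actives have a fitted effect of over 30% in size.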 Further: potency means the concentration at half of the fitted maximal effect. Put shortly: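 In this counter screen, compound effects on VM7Luc4E2 viability were tested in the presence of the antagonist ICI-182,780 at 10.0nM final. Compounds were dosed at 15 concentrations, exposure lasted 22hr, and the CellTiter-Fluor signal was read.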

In assay [8] the target is Progesterone receptor (Homo sapiens) (UniProt P06401). In words: qHTS assay to identify small molecule agonists of the progesterone receptor (PR) signaling pathway (AID 1346784; calls by dose curve; further: nearly all actives have a fitted effect of over 30% in size; further: potency means the concentration at half of the fitted maximal effect). Put shortly:
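HEK 293T PR-UAS-bla reporter cells, 2% charcoal-stripped FBS; 6 hr settle at 37C/5% CO2, compound (DMSO) 16 hr, LiveBLAzer B/G FRET substrate 2 hr RT, fluorescence intensity read.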

Assay [9] has as its target Androgen receptor (Homo sapiens) (UniProt P10275). In words: qHTS assay to identify small molecule agonists of the androgen receptor (AR) signaling pathway in the presence of an antagonist (AID 1259381; calls by dose curve; further: nearly all actives have a fitted effect of over 15% in size). Put shortly: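 Reporter-gene luminescence from MDA-kb2 cells exposed 16hr at 37C (0% CO2) to 15-point compound titrations with 3.0uM final nilutamide as AR antagonist.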

Several values for one entry are separate records, joined by “and”; a condition that tells them apart may be missing. Equal values may be shown once. Inconclusive results are not listed. The source holds several records for some structures; these can differ, active in one and inactive in another. Activity calls are given as the source filed them. Unless noted, the call rests on the fitted dose curve; in most records, active means well fitted curve in the direction sought with a large enough effect in the repeat runs; inconclusive means weak or mixed curves; inactive means no such curve, though single readings can be large; an effect the other way counts as inactive or inconclusive.

Chain of Androgen receptor (Homo sapiens) (P10275 whole entry, looked up): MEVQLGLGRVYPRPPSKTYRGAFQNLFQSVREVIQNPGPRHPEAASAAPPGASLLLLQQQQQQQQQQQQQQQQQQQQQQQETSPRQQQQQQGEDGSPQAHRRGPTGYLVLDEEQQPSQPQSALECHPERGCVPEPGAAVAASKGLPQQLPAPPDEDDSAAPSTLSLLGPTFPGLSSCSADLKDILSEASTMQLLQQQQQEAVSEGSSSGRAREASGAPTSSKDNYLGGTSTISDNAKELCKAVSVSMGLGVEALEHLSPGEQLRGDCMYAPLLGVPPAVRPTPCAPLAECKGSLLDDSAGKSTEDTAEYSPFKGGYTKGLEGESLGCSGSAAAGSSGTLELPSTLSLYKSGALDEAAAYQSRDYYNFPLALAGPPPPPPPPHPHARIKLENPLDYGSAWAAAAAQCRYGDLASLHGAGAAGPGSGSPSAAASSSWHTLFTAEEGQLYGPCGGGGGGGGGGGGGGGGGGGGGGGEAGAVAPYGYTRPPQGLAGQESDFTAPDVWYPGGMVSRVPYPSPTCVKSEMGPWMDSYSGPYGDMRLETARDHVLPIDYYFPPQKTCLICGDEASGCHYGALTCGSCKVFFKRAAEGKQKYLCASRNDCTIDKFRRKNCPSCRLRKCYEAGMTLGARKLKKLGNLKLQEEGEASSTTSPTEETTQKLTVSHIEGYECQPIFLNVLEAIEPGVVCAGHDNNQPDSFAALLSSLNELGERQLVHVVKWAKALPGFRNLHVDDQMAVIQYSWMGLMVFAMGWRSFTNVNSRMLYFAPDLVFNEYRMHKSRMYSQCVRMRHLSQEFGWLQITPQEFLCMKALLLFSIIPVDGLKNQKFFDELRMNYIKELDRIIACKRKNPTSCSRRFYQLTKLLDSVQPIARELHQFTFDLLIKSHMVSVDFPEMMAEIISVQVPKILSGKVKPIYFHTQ
Chain of Estrogen receptor (Homo sapiens) (P03372 whole entry, looked up): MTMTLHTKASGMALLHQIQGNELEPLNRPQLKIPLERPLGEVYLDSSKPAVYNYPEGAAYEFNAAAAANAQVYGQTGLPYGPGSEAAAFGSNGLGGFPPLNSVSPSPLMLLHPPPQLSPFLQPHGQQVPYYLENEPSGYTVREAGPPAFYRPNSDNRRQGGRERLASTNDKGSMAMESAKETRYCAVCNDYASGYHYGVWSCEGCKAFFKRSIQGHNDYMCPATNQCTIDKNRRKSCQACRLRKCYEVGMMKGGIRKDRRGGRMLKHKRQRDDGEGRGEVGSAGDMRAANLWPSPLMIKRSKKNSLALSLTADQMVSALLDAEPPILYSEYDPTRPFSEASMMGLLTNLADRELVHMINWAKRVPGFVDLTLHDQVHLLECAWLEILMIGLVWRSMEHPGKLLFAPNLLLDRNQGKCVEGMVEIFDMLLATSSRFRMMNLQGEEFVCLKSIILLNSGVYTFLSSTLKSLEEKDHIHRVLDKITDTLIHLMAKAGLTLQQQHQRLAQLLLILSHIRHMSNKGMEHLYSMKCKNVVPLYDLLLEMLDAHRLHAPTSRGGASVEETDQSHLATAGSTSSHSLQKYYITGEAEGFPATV
Chain of Progesterone receptor (Homo sapiens) (P06401 whole entry, looked up): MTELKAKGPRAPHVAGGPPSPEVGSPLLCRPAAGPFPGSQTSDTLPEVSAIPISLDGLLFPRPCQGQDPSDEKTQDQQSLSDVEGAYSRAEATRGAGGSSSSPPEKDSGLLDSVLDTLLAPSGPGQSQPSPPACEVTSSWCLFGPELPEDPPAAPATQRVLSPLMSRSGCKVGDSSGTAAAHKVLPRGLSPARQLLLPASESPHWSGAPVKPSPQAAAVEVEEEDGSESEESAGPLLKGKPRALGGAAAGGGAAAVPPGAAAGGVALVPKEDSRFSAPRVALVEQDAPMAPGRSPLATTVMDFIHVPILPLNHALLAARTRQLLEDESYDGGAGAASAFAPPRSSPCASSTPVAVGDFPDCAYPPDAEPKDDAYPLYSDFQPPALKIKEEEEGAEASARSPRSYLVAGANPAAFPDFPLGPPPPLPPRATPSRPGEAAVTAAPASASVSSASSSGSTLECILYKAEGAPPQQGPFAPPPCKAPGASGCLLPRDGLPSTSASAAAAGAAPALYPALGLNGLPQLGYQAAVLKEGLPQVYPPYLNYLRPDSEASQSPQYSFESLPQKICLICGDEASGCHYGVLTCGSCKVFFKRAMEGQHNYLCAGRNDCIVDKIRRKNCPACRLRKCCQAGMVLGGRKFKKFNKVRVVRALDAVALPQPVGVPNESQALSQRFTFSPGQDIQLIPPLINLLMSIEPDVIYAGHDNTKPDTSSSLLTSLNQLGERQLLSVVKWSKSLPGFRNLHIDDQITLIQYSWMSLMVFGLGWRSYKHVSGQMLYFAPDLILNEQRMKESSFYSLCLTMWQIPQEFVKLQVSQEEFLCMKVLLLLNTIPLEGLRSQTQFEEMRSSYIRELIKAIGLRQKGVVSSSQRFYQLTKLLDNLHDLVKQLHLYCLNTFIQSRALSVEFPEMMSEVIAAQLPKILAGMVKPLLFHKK
Chain of Thyrotropin receptor (Homo sapiens) (P16473 whole entry, looked up): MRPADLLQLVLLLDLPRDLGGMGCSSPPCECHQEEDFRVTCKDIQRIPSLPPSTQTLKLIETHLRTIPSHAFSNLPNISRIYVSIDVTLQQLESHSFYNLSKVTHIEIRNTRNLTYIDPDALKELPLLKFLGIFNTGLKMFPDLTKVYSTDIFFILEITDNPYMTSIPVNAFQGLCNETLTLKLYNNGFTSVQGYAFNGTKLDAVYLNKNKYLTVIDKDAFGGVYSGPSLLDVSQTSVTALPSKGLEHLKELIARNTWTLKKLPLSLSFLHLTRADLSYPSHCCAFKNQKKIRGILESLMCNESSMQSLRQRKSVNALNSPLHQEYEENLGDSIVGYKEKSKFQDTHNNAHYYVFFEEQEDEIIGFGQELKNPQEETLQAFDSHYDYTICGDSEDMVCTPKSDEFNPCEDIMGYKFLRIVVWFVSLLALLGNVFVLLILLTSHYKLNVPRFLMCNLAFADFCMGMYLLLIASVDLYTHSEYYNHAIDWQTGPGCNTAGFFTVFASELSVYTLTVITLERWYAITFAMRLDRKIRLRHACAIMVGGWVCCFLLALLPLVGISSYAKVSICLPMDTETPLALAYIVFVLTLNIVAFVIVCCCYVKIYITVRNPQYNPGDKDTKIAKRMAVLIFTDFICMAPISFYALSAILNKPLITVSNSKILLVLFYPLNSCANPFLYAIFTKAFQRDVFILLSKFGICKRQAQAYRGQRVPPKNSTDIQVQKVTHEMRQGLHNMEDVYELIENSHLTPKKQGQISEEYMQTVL

For `CCCCC/C=C/CC1CC(=O)OC1=O` (stereo not given), the Potency result in assay [1], in assay [2], in assay [3], in assay [4], in assay [5] and in [6] was “inactive” throughout. For the same molecule, in assay [7], the Potency result is “inactive”.

Take `COc1ccc(COC(C)=O)cc1`: the Potency entry in assay [1], in assay [2], in assay [3], in [5], in assay [6] and in [7] was “inactive” in each case. The Potency result in assay [8] was “inactive”.

For the molecule `CCOc1ccc2c(c1)C(C)=CC(C)(C)N2`, the Potency result in assay [1], in assay [2], in assay [9], in assay [3], in assay [4] and in [5] was “inactive” each time. The Potency entry in assay [6], in assay [7] and in [8] was “inactive” throughout.

On to `CC(COc1ccccc1)N(CCCl)Cc1ccccc1` (stereo not given), for which the Potency was 55 µM (active) and 61.1 µM (active) in [1]; 54.5 µM (active) in assay [2]. The Potency result in assay [3], in [5], in assay [6], in [7] and in assay [8] was “inactive” in each case.

`CCCNC(C)C(=O)Nc1ccccc1C` (stereo not given): the Potency result in assay [1], in assay [2], in assay [3], in assay [4], in assay [5] and in assay [6] was “inactive” in each case. For the same molecule, the Potency result in [7] was “inactive”.

As to `Oc1c(Cl)cc(Cl)c(Cl)c1Cc1c(O)c(Cl)cc(Cl)c1Cl`, the Potency in assay [1] was 8.61 µM (active) and 9.69 µM (active) and 9.44 µM (active); in assay [2], 60.9 µM (active) and 30.6 µM (active); in [3], 48.4 µM (active) and 34.4 µM (active) and inactive; in assay [7] it was 13.3 µM (active). The Potency entry in assay [9], in assay [5] and in [6] was “inactive” each time.

For the molecule `NC(N)=Nc1nc(CSCC/C(N)=N/S(N)(=O)=O)cs1`, the Potency result in assay [1], in assay [2], in assay [3], in assay [4] and in assay [7] was “inactive” each time.

On to `OCCOCCN1CCN(C(c2ccccc2)c2ccc(Cl)cc2)CC1` (stereo not given), for which the Potency in [1] is 53.8 µM (active) and inactive; in assay [2], 30.2 µM (active); in assay [3], 26.9 µM (active). Also, the Potency result in assay [5], in assay [6] and in assay [7] was “inactive” in each case.

For the molecule `O=C(O)c1cn(-c2ccc(F)cc2)c2cc(N3CCNCC3)c(F)cc2c1=O`, the Potency entry in assay [1], in assay [2], in [3], in assay [5], in assay [6] and in assay [7] was “inactive” in each case. In assay [8], the Potency entry is “inactive”.

Consider `[Cl][In]([Cl])[Cl]`, for which the Potency entry in [1], in [3], in assay [4] and in assay [7] was “inactive” in each case. The Potency entry in assay [8] was “inactive and 27.3 µM (active)”.

With `CC(N)=O`, the Potency result in assay [1], in assay [2], in [3], in [5], in [6] and in [7] was “inactive” in each case. Further, in assay [8], the Potency entry is “inactive”.

Regarding `c1ccc2c(c1)CCCC2C1=NCCN1` (stereo not given), the Potency entry in assay [2], in [3], in [4], in [5], in assay [6] and in assay [7] was “inactive” throughout.

With `O=S(=O)(O)c1ccc2nc(-c3ccccc3)[nH]c2c1`, the Potency in [2] is 23.2 µM (active); in assay [3], 32.7 µM (active). Moreover, the Potency result in [5], in assay [6], in assay [7] and in assay [8] was “inactive” each time.

Regarding `CC(C)(C)NCC(O)c1cc(O)cc(O)c1` (stereo not given), the Potency result in assay [1], in assay [2], in assay [3], in assay [6], in assay [7] and in assay [8] was “inactive” throughout. In addition, in [5], the Potency was 2.03 µM (active).

For `NC12CC3CC(CC(C3)C1)C2`, the Potency result in assay [1], in assay [2], in assay [3] and in assay [7] was “inactive” throughout.

`CCCCCCCCCCCC[N+](C)(C)C`: the Potency in [2] is 60.9 µM (active); in [3], 68.6 µM (active); in [7], 54.5 µM (active). The Potency entry in [5], in assay [6] and in [8] was “inactive” in each case.

For the molecule `CCc1cc(C(C)(C)C)c(O)c(C(C)(C)C)c1`, the Potency result in [2], in [3], in assay [5], in assay [6], in assay [7] and in [8] was “inactive” in each case.

On to `CC(=O)CC(=O)Nc1ccc2[nH]c(=O)[nH]c2c1`, for which the Potency result in assay [2], in assay [3], in assay [4], in assay [5], in assay [6] and in assay [7] was “inactive” throughout.

As to `CCCN[C@H]1CCc2nc(N)sc2C1`, the Potency result in assay [1], in [2], in assay [3], in [5], in assay [6] and in assay [7] was “inactive” in each case. Moreover, in assay [8], the Potency entry was “inactive”.

Turning to `CN(C)c1ccc2nc3ccc(=[N+](C)C)cc-3sc2c1`, the Potency in assay [2] is 2.08 µM (active) and 27.3 µM (active) and 3.76 µM (active); in assay [7], 33 µM (active) and 27.3 µM (active) and 15 µM (active). Besides, the Potency result in assay [4] and in [8] was “inactive” in each case.

Consider `COC(=O)[C@H]1[C@H]2C[C@@H]3c4[nH]c5cc(OC)ccc5c4CCN3C[C@H]2C[C@@H](OC(=O)c2cc(OC)c(OC)c(OC)c2)[C@@H]1OC`, for which the Potency in assay [2] was 8.62 µM (active) and 9.96 µM (active) and 11.9 µM (active). The Potency entry in assay [5], in assay [6], in [7] and in [8] was “inactive” throughout.

As to `CC(C)(C)NC(=O)[C@@H]1CN(Cc2cccnc2)CCN1C[C@@H](O)C[C@@H](Cc1ccccc1)C(=O)N[C@H]1c2ccccc2C[C@H]1O`, the Potency result in [1], in assay [2], in assay [3], in [7] and in assay [8] was “inactive” in each case.

Regarding `NCCO`, the Potency entry in [2], in [3], in [4], in assay [5], in [6] and in assay [7] was “inactive” in each case. Moreover, the Potency entry in [8] was “inactive”.

Regarding `O=C(Nc1ccccc1SSc1ccccc1NC(=O)c1ccccc1)c1ccccc1`, the Potency result in [3], in assay [4], in [5], in assay [6], in assay [7] and in [8] was “inactive” each time.

As to `Nc1cc(S(=O)(=O)O)cc2cc(S(=O)(=O)O)cc(O)c12`, the Potency result in assay [1] was “inactive and 27.3 µM (active)”; in assay [2] it was “inactive and 4.33 µM (active)”; in assay [7] it was 48.3 µM (active) and 30.6 µM (active). The Potency entry in [3] and in [8] was “inactive” each time.

In the case of `CC[C@H]1CN2CCc3cc(OC)c(OC)cc3[C@@H]2C[C@@H]1C[C@H]1NCCc2cc(OC)c(OC)cc21`, the Potency in assay [1] was 194 nM (active); in assay [7], 38.7 µM (active). The Potency result in [2], in assay [3] and in assay [8] was “inactive” throughout.

As for `COc1ccc(CCN(C)CCCC(C#N)(c2ccc(OC)c(OC)c2)C(C)C)cc1OC` (stereo not given), the Potency entry in assay [2] and in assay [3] was “inactive” each time. The Potency in [6] was 43.2 µM (active); in assay [7], 30.6 µM (active).

Regarding `O=C1OC2(c3ccc(O)cc3Oc3cc(O)ccc32)c2ccccc21`, the Potency result in [2], in [3], in [4], in [5] and in assay [6] was “inactive” throughout.

As for `CCCCCCCCCCCCCC[P+](CCCC)(CCCC)CCCC`, the Potency in assay [2] was 17.1 µM (active) and 27.3 µM (active); in assay [3] it was 19.2 µM (active) and 24.3 µM (active); in assay [6], 54.2 µM (active) and 48.6 µM (active); in assay [7], 12.1 µM (active) and 17.2 µM (active). The Potency entry in assay [9], in [4] and in assay [5] was “inactive” in each case.

The values above are taken from PubChem BioAssay (Tox21).
